# Test results from ChEMBL document CHEMBL1961873, “Compounds: GSK PKIS; Assays: Nanosyn kinase panel” (2012).
# Assays:
# [1] = target: Sphingosine kinase 1 (Homo sapiens) (UniProt Q9NYA1); conditions: at 1 µM;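 note: mean SPHK1 inhibition value reported from the GSK PKIS kinase panel screen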
# [2] = target: T1, Sphingosine kinase 2 (Homo sapiens) (UniProt Q9NRA0); conditions: at 0.1 µM
# T1 sequence (whole entry): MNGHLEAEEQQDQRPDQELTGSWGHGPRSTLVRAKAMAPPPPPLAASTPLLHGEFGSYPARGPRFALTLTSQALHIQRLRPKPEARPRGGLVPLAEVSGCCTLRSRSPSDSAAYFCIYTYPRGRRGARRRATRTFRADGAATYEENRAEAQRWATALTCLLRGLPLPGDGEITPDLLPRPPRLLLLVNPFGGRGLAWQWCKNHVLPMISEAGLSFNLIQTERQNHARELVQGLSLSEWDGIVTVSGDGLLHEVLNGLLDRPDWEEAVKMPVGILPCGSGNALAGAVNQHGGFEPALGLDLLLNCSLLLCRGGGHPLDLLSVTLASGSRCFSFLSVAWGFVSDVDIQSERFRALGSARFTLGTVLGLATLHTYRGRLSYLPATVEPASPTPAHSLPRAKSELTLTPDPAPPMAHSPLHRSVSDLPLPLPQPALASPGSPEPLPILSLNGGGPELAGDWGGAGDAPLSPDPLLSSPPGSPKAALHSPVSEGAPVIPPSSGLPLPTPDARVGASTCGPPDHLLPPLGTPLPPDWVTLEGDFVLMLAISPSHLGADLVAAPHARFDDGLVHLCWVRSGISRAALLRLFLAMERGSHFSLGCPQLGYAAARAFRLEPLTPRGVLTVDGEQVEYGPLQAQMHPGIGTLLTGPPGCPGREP
# [3] = target: T1, Sphingosine kinase 2 (Homo sapiens); conditions: at 1 µM
# [4] = target: Casein kinase II subunit alpha (Homo sapiens) (UniProt P68400); conditions: at 0.1 µM
# [5] = target: Casein kinase II subunit alpha (Homo sapiens) (UniProt P68400); conditions: at 1 µM
# [6] = target: T2, Inhibitor of nuclear factor kappa-B kinase subunit alpha (Homo sapiens) (UniProt O15111); conditions: at 0.1 µM
# T2 sequence (whole entry): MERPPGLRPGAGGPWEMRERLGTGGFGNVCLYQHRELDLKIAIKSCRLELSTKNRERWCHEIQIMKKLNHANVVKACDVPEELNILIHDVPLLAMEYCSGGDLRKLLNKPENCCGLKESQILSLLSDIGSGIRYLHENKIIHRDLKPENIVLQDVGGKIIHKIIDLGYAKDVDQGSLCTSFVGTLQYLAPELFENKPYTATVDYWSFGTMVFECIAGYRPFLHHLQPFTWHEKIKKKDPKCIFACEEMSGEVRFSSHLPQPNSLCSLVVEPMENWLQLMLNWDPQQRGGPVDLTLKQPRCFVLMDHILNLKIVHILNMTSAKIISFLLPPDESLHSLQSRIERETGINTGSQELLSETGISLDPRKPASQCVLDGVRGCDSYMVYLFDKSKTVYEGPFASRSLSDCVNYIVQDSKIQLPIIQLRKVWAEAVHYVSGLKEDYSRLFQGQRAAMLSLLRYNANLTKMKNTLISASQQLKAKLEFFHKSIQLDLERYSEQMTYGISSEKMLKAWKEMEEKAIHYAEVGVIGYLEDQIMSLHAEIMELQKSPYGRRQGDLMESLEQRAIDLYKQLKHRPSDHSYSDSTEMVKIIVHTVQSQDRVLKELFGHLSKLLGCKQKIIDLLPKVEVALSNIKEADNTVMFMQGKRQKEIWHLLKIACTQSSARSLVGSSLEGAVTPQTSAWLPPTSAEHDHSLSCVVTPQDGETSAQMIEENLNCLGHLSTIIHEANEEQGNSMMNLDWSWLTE
# [7] = target: T2, Inhibitor of nuclear factor kappa-B kinase subunit alpha (Homo sapiens); conditions: at 1 µM
# [8] = target: T3, Inhibitor of nuclear factor kappa-B kinase subunit beta (Homo sapiens) (UniProt O14920); conditions: at 0.1 µM
# T3 sequence (whole entry): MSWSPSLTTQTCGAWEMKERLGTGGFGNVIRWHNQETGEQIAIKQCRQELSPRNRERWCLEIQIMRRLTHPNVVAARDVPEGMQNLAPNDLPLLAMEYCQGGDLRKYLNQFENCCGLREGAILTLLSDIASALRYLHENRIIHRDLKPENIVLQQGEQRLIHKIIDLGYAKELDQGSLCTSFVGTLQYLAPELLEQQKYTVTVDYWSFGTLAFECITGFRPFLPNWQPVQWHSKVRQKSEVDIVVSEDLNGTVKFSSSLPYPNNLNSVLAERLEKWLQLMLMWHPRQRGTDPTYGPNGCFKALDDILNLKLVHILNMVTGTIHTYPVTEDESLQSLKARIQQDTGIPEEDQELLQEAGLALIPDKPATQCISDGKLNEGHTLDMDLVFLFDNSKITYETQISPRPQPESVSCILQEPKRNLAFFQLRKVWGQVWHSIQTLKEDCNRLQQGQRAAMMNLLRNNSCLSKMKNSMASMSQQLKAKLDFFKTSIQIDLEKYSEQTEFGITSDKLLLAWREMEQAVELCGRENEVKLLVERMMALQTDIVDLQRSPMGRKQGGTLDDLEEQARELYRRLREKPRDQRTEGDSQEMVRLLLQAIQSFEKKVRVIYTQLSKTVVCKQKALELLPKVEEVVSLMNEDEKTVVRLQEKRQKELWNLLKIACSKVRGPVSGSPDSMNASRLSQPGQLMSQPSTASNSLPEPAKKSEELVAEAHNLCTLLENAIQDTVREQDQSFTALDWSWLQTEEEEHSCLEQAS
# [9] = target: T3, Inhibitor of nuclear factor kappa-B kinase subunit beta (Homo sapiens); conditions: at 1 µM
# [10] = target: T4, Inhibitor of nuclear factor kappa-B kinase subunit epsilon (Homo sapiens) (UniProt Q14164); conditions: at 0.1 µM
# T4 sequence (whole entry): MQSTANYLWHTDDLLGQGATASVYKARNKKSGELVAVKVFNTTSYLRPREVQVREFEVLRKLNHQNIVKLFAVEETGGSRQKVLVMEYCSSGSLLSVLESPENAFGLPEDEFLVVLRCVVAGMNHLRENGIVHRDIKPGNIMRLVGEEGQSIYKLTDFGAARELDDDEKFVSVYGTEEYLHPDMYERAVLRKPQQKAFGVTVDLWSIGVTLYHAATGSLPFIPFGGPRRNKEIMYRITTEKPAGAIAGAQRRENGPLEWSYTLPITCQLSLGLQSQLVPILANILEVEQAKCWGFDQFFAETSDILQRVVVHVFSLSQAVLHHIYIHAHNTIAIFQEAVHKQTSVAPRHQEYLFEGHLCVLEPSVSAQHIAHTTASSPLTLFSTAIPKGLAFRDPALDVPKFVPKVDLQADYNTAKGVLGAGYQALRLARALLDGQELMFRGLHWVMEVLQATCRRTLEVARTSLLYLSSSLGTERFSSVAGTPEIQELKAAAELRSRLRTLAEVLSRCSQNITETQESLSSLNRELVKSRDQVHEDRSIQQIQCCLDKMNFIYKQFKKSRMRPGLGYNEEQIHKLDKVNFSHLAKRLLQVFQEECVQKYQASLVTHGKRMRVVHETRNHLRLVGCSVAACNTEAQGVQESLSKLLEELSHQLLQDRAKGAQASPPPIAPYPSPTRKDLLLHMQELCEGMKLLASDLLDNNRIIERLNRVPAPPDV
# [11] = target: T4, Inhibitor of nuclear factor kappa-B kinase subunit epsilon (Homo sapiens); conditions: at 1 µM
# [12] = target: T5, Serine/threonine-protein kinase Nek1 (Homo sapiens) (UniProt Q96PY6); conditions: at 0.1 µM
# T5 sequence (whole entry): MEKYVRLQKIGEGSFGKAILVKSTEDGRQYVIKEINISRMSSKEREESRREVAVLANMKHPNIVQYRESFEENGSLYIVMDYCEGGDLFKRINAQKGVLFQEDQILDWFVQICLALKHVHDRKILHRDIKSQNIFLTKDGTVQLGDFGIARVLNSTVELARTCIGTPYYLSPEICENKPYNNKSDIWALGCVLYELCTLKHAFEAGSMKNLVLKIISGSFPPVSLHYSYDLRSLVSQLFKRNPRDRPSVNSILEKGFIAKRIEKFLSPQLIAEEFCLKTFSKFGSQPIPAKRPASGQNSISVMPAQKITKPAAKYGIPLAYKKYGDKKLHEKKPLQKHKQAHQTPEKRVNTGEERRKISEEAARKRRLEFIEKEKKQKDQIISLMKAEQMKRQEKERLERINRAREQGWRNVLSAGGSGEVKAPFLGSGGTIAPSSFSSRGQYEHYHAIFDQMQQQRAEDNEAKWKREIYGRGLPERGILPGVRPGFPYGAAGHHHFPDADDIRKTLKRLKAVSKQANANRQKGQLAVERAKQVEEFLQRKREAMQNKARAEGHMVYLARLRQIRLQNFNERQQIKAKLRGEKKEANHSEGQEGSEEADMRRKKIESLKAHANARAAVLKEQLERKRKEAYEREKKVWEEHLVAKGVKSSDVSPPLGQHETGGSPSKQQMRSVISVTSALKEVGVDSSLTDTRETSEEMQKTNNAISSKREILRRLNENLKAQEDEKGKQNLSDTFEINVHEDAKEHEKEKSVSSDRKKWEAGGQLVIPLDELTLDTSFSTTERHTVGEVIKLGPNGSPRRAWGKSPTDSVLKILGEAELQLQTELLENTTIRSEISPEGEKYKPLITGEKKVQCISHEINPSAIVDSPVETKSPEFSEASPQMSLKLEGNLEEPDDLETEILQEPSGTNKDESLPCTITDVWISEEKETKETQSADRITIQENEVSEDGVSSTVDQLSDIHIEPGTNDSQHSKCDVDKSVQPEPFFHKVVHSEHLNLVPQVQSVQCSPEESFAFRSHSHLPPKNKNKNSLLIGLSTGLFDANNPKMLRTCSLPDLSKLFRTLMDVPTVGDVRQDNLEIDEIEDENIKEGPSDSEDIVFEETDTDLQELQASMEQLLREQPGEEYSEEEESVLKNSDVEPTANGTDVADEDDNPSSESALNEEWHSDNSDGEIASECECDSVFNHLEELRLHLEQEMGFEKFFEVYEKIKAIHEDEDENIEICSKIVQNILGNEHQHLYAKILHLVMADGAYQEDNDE
# [13] = target: T5, Serine/threonine-protein kinase Nek1 (Homo sapiens); conditions: at 1 µM
# [14] = target: T6, Serine/threonine-protein kinase Nek2 (Homo sapiens) (UniProt P51955); conditions: at 0.1 µM
# T6 sequence (whole entry): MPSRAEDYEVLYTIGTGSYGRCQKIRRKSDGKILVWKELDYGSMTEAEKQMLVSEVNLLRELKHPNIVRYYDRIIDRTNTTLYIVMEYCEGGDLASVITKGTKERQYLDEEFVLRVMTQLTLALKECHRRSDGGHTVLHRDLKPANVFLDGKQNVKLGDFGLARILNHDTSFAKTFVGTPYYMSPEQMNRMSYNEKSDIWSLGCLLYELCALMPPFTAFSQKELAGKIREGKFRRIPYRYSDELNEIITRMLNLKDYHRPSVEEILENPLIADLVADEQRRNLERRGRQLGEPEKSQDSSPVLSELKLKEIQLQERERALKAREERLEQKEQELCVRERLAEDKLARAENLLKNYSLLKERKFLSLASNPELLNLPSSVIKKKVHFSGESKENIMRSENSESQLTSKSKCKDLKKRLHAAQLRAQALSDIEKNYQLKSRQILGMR
# [15] = target: T6, Serine/threonine-protein kinase Nek2 (Homo sapiens); conditions: at 1 µM
# [16] = target: Serine/threonine-protein kinase Nek6 (Homo sapiens) (UniProt Q9HC98); conditions: at 0.1 µM
# [17] = target: Serine/threonine-protein kinase Nek6 (Homo sapiens) (UniProt Q9HC98); conditions: at 1 µM
# [18] = target: Serine/threonine-protein kinase Nek7 (Homo sapiens) (UniProt Q8TDX7); conditions: at 0.1 µM
# [19] = target: Serine/threonine-protein kinase Nek7 (Homo sapiens) (UniProt Q8TDX7); conditions: at 1 µM
# [20] = target: T7, Serine/threonine-protein kinase Nek9 (Homo sapiens) (UniProt Q8TD19); conditions: at 0.1 µM;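 note: reported value is the mean percent inhibition of NEK9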
# T7 sequence (whole entry): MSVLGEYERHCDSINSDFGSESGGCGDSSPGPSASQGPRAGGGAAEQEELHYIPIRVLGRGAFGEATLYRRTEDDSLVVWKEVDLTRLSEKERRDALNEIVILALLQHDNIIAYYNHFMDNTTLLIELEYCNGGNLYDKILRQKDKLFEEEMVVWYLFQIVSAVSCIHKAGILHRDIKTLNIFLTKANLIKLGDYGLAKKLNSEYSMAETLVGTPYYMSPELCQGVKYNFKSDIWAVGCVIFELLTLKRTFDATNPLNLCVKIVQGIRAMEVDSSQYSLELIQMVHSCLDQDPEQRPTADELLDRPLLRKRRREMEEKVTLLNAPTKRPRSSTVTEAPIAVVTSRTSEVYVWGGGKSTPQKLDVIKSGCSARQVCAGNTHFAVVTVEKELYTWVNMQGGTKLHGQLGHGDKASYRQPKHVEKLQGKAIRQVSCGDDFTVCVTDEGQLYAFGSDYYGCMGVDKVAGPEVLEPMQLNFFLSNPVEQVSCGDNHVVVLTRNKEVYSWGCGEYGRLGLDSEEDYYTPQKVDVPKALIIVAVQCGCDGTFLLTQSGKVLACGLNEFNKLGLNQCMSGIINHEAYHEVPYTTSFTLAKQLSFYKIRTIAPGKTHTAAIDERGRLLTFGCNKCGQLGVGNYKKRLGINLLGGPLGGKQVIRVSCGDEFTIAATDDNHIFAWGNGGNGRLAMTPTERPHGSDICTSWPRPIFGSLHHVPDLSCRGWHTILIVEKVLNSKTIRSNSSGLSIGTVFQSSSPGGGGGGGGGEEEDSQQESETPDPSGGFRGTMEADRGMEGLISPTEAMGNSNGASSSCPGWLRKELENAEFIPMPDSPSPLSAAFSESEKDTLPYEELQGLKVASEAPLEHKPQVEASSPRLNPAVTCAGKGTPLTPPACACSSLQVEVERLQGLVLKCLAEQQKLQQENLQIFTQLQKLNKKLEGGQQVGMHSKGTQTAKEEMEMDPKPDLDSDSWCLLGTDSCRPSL
# Serine/threonine-protein kinase Nek7 (Homo sapiens), sequence (Q8TDX7 whole entry, looked up): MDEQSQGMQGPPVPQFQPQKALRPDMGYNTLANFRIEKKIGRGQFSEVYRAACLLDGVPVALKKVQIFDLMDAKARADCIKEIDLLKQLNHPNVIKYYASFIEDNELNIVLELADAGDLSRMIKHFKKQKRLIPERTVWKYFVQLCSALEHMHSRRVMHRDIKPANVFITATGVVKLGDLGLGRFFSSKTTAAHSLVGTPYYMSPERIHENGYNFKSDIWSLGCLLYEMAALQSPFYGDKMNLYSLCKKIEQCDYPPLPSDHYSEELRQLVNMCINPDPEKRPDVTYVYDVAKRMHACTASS
# Casein kinase II subunit alpha (Homo sapiens), sequence (P68400 whole entry, looked up): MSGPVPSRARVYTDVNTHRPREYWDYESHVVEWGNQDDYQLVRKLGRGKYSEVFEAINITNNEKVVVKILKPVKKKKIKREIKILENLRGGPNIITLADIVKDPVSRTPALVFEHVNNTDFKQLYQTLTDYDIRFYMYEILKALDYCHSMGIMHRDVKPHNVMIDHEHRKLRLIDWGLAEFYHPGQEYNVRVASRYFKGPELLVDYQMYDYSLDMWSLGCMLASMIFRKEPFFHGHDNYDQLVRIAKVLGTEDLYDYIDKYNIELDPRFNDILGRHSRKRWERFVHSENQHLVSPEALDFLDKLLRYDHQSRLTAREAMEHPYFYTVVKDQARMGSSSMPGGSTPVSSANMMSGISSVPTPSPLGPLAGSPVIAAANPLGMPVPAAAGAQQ
# Serine/threonine-protein kinase Nek6 (Homo sapiens), sequence (Q9HC98 whole entry): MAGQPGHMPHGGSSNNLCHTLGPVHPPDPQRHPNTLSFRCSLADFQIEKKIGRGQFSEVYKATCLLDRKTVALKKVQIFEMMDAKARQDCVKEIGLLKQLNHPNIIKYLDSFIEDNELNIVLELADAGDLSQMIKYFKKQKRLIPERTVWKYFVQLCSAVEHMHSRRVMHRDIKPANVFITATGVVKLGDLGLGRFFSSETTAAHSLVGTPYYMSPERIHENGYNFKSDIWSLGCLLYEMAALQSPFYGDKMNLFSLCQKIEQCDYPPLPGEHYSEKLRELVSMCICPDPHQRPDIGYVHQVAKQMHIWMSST
# Sphingosine kinase 1 (Homo sapiens), sequence (Q9NYA1 whole entry): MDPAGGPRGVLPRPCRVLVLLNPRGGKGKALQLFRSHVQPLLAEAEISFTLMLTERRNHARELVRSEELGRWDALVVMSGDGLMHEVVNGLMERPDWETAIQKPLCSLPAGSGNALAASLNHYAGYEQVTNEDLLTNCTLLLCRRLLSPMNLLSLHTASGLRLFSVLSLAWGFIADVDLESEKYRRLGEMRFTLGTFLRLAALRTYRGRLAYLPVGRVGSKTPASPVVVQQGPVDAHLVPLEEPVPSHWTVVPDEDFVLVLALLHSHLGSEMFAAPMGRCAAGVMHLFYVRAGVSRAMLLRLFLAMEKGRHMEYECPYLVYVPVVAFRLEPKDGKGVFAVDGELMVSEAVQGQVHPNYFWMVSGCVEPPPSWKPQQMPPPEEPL
Compound,inhibition [1] [%],inhibition [2] [%],inhibition [3] [%],inhibition [4] [%],inhibition [5] [%],inhibition [6] [%],inhibition [7] [%],inhibition [8] [%],inhibition [9] [%],inhibition [10] [%],inhibition [11] [%],inhibition [12] [%],inhibition [13] [%],inhibition [14] [%],inhibition [15] [%],inhibition [16] [%],inhibition [17] [%],inhibition [18] [%],inhibition [19] [%],inhibition [20] [%]
COc1ccc2cc(-c3c(-c4ccncc4)nc(-c4ccc([S+](C)[O-])cc4C)n3C)ccc2c1 (stereo not given),5.11,0.43,0.76,2.77,3.85,-4.94,-5.55,-0.05,-2.53,-2.45,-2.02,0.36,0.54,-0.64,-0.11,0.58,1.1,2.37,0.01,3.4
Cc1nnc(-c2ccc(C)c(-c3ccc(C(=O)NCc4ccc(Cl)cc4)cc3)c2)o1,-3.95,0.02,0.44,2.9,5.39,8.21,5.98,6.95,4.95,5.66,5.13,2.48,4.54,4.28,3.25,3.46,5.29,5.57,3.78,6.68
